Bioassay records deposited in PubChem BioAssay by several laboratories.
RT RNaseH block: HIV-1 RT RNase H inhibitors, primary screen, biochemical, fluorescence | AID 565, 2006 | Gag-Pol polyprotein (Human immunodeficiency virus type 1 group M subtype B (isolate … | inhibition, % at 10 µM | RT-RNase H RNA/DNA duplex cleavage | 1.9% of 65,000 active; in the data active means inhibition above about 50%
RmlCD inh mix: RmlC and RmlD coupled enzyme inhibitors, primary screen, biochemical, 384-well, compound mixtures, retest; RmlC/RmlD coupled enzyme inhibition, 384-well mixture HTS; 0.39% of 110,000 active; AID 1532, 2009; inhibition, % at 5.5 µM; in the data active means inhibition above about 30%, passing the limit was not always enough
RmlCD fluor art: counter-screen for RmlC/RmlD inhibitors: fluorescence artifact, dose response, artefact control, biochemical | shares compounds with RmlCD inh mix | RmlC/RmlD assay fluorescence artifact counter-screen | calls only | 96% of 360 active | AID 1696, 2009; call rule not given here;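 further: compound alone with no enzyme and no substrates present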
* hit, by the source's call. Shown is part of a subset that was picked to be rich in hits.

For CCc1c(C)c2cc(Cl)c(O)c(CN(CC)CC)c2oc1=O the results were RT RNaseH block -9.4, RmlCD inh mix 105.7* and RmlCD fluor art active.
Cn1c(SCC2CCCCC2)nnc1-c1ccncc1 was read as RT RNaseH block -7.5 and RmlCD inh mix -23.9.
Screening COC(=O)Cc1c(C)c2ccc(OC(=O)c3ccccc3)cc2oc1=O returned RmlCD inh mix 63.9* and RmlCD fluor art active.
Screening COC(=O)c1cc(Cl)c(NC(=O)/C=C/c2ccc(Cl)cc2Cl)cc1OC returned RmlCD inh mix 62.4* and RmlCD fluor art active.
For O=c1c2ccccc2sn1-c1ccccc1 the results were RmlCD inh mix 8.1.
Screening CN(C(=O)c1ccncc1)c1nnc(-c2ccncc2)s1 returned RT RNaseH block -30.1, RmlCD inh mix 102.8* and RmlCD fluor art active.
`N#Cc1cccc(-c2cn(S(=O)(=O)c3ccc(Cl)cc3)nc2N)c1` gave RT RNaseH block -6.0 and RmlCD inh mix -13.1.
Cc1cc2oc3cc(NCCC4CCCN4C)ccc3c(=O)c2cc1C (centres undefined) was read as RmlCD inh mix 68.2* and RmlCD fluor art active.
For Cn1c(C(=O)NCC2CCCO2)cc2c(=O)n(C)c3ccccc3c21 (centres undefined) the results were RT RNaseH block -5.2 and RmlCD inh mix -3.9.
CCOc1ccc(Nc2oc(-c3cccc(Cl)c3)nc2C#N)cc1 was read as RmlCD inh mix 35.6* and RmlCD fluor art active.
COc1ccc(C2C3=C(CC(C)(C)CC3=O)Nc3c2c(=O)[nH]c(=O)n3Cc2ccccc2)cc1OC (centres undefined) was read as RT RNaseH block 4.9 and RmlCD inh mix 2.2.
`CCc1c(C)c2cc(Cl)c(O)c(CN(C)C)c2oc1=O` gave RT RNaseH block 1.0, RmlCD inh mix 82.5* and RmlCD fluor art active.
Screening COc1ccc(C2C(C(=O)Nc3ccc4c(c3)OCCO4)c3ccccc3C(=O)N2C)cc1 (centres undefined) returned RmlCD inh mix -9.6.
Screening Cc1ccc(C)c(NC(=O)Cn2nnc(C(=O)NCc3cccs3)c2N)c1 returned RmlCD inh mix -10.7.
O=C(c1ccccc1)N1CCN(c2ncnc3sc4c(c23)CCC4)CC1 was read as RmlCD inh mix -0.4.
For COC(=O)c1c(C)[nH]c(C)c1C(=O)c1ccccc1Cc1ccccc1 the results were RmlCD inh mix 31.3.
For CC(C)(C)N1C(=O)Cc2c1nc(N)c1c(N)nc(N3CCCCC3CO)c(C#N)c21 (centres undefined) the results were RT RNaseH block -19.4, RmlCD inh mix 34.5* and RmlCD fluor art active.
CCOc1cc(C(=S)N2CCCCC2)ccc1OCC(=O)NCc1ccccc1 was read as RmlCD inh mix -0.9.
`CCOC(=O)c1ccc(S(=O)(=O)Nc2ccc3cn[nH]c3c2)cc1` gave RmlCD inh mix -3.9.
For COc1ccccc1-c1coc2c(CN3CCN(CCO)CC3)c(O)ccc2c1=O the results were RT RNaseH block 1.4, RmlCD inh mix 40.5* and RmlCD fluor art active.
CN(C)c1ccc(-c2ccccc2)nn1 was read as RT RNaseH block -10.2 and RmlCD inh mix 5.3.
For CCCCCn1c(=NC(C)=O)c(C#N)cc2c(=O)n3ccccc3nc21 the results were RT RNaseH block -12.7.
`Nc1ccc2nc(-c3ccc(N)c(Cl)c3)[nH]c2c1` gave RmlCD inh mix 39.7* and RmlCD fluor art active.
For Cc1ccc2cc3cc(C(=O)N4CCN(Cc5ccccc5)CC4)sc3nc2c1 the results were RmlCD inh mix -10.3.
For CCOC(=O)c1nn(-c2ccc(F)cc2)c2nc(CC(C)C)c(C#N)c(=O)n12 the results were RmlCD inh mix 50.9* and RmlCD fluor art active.
`COc1ccc2c(c1)-c1ccccc1S(=O)(=O)N2C(C)=O` gave RT RNaseH block -18.1, RmlCD inh mix 131.5* and RmlCD fluor art active.
Screening Cc1coc2c(C)c3oc(=O)c4c(c3cc12)CCCC4 returned RT RNaseH block -6.5 and RmlCD inh mix -60.8.
For COc1ccc(-c2nnc(SCC(=O)c3cccs3)o2)cc1 the results were RT RNaseH block -0.1 and RmlCD inh mix -1.5.
For CC1(C)Cc2nc(NCCCO)c(C#N)cc2CO1 the results were RT RNaseH block -11.5, RmlCD inh mix 44.2* and RmlCD fluor art active.
For Cc1cc(NC(=O)CSc2ccccc2)no1 the results were RT RNaseH block -9.2 and RmlCD inh mix -11.3.
CCCCNC(=O)c1onc(CSc2cccc(C)c2)c1C(=O)O was read as RmlCD inh mix -16.8.
Screening COc1ccc(/C=N/c2oc(-c3ccccc3)cc2C#N)cc1 returned RmlCD inh mix 1.4.
Screening O=C(CSc1nc(C2CC2)nc2ccccc12)N1c2ccccc2Sc2ccc(C(F)(F)F)cc21 returned RmlCD inh mix -0.7.
Screening CCCCCSc1nc2c(c(=O)[nH]c(=O)n2C)n1C returned RT RNaseH block -28.7 and RmlCD inh mix -2.5.
For COC(=O)c1cc(CSc2nnc(NC3CCCCC3)s2)oc1C the results were RT RNaseH block -6.7 and RmlCD inh mix -11.2.
CN(C)c1cccc(C(=O)OCC(=O)NCC2CCCO2)c1 (centres undefined) was read as RT RNaseH block -2.9 and RmlCD inh mix -12.6.
Screening COc1ccccc1-c1nnc(N(C)C(=O)C2CCCO2)s1 (centres undefined) returned RT RNaseH block -0.6, RmlCD inh mix 37.5* and RmlCD fluor art active.
Cn1c(CNC(=O)Nc2ccccc2)nnc1SCc1ccccc1 was read as RT RNaseH block 0.1 and RmlCD inh mix 1.3.
CCOC(=O)Cc1cc(=O)[nH]c(/N=C(\N)Nc2ccc(C)cc2C)n1 was read as RmlCD inh mix -6.7.
O=C(CCCn1c(=O)[nH]c2ccsc2c1=O)N1CCN(c2ccccn2)CC1 was read as RT RNaseH block -4.7, RmlCD inh mix 70.0* and RmlCD fluor art inactive.
C=CCn1c(=N)c(C#N)cc2c(=O)n3ccccc3nc21 was read as RmlCD inh mix 16.1.
`CC(NC(=O)c1ccnc(C(C)(C)C)c1)c1ccccc1` (centres undefined) gave RT RNaseH block -0.5 and RmlCD inh mix 1.5.
Screening COC(=O)c1c(N)sc(C(C)=O)c1C returned RT RNaseH block -23.1 and RmlCD inh mix -2.3.
Screening COc1ccc(OCCOC(=O)c2ccc(-n3cnnn3)cc2)cc1 returned RmlCD inh mix -6.7.
`COc1cccc(C2CC(=O)N3CN(c4cccc(Cl)c4C)CSC3=C2C#N)c1OC` (centres undefined) gave RT RNaseH block 25.3 and RmlCD inh mix -6.9.
COc1cc(-c2nnc3sc(C4CCCCC4)nn23)cc(OC)c1OC was read as RT RNaseH block -21.9 and RmlCD inh mix 8.4.
`O=C(Nc1cccnc1)c1coc(=O)c2ccccc12` gave RT RNaseH block -4.7, RmlCD inh mix 60.8* and RmlCD fluor art active.
Screening Fc1cccc(F)c1CSc1nc2ccccc2[nH]1 returned RmlCD inh mix -16.4.
For COc1ccc(-c2nc(C#N)c(N3CCC(C(N)=O)CC3)o2)cc1OC the results were RmlCD inh mix 40.7* and RmlCD fluor art active.
